Measured values from PubChem BioAssay AID1159580 (chemical genetic matrix, 2015).
Where “and” joins values, the source holds several entries; their conditions need not be identical. Identical values can stand only once. About 2,000 (36%) of roughly 5,500 compounds were called active. Inconclusive results (about 18%) are left out. Rule as the data show it: active = normalized growth mostly below about 0.91 (no sharp cut-off); inconclusive = no clear call, values can overlap the other calls; inactive = mostly above about 0.92. This is one part of the list.

Test: chemical genetic growth profiling, strain panel (AID 1159580);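 also: tested at 20 µM; growth read once vehicle control cultures reached saturation at 30 °C; 1 = growth at the plate median or of vehicle wells; lower values mean less growth of the strain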
Details: S. cerevisiae deletion strains, growth OD

Measured: normalized growth

NC(=O)c1ccccc1O
inactive: locus YAL021C, strain ccr4, hits give low values 0.988 | locus YAL026C, strain drs2, hits give low values 0.996 | locus YAL030W, strain snc1, hits give low values 0.966 | locus YBL061C, strain skt5, hits give low values 0.97 | locus YBR009C, strain hhf1, hits give low values 1.04 | locus YBR021W, strain FUR4, hits give low values 1.04 | locus YBR023C, strain chs3, hits give low values 0.987 | locus YBR171W, strain sec66, hits give low values 0.959 | locus YBR229C, strain ROT2, hits give low values 0.999 | locus YBR231C, strain swc5, hits give low values 0.988 | locus YBR279W, strain paf1, hits give low values 0.997 | locus YCL011C, strain gbp2, hits give low values 0.956 | locus YCL016C, strain dcc1, hits give low values 1.01 | locus YCL029C, strain bik1, hits give low values 1.02 | locus YCL061C, strain MRC1, hits give low values 0.963 | locus YCL069W, strain vba3, hits give low values 0.974 | locus YCR088W, strain abp1, hits give low values 0.974 | locus YDL005C, strain med2, hits give low values 0.972 | locus YDL035C, strain GPR1, hits give low values 1.01 | locus YDL040C, strain nat1, hits give low values 0.984 | locus YDL074C, strain BRE1, hits give low values 0.997 | locus YDL101C, strain DUN1, hits give low values 1.01 | locus YDL134C, strain PPH21, hits give low values 1 | locus YDL185W, strain tfp1, hits give low values 1.01 | locus YDL192W, strain arf1, hits give low values 1.01 | locus YDR001C, strain nth1, hits give low values 0.967 | locus YDR069C, strain doa4, hits give low values 0.952 | locus YDR101C, strain arx1, hits give low values 1 | locus YDR137W, strain rgp1, hits give low values 0.964 | locus YDR159W, strain sac3, hits give low values 0.985 | locus YDR162C, strain NBP2, hits give low values 1.01 | locus YDR195W, strain ref2 0.927 | locus YDR297W, strain sur2, hits give low values 0.981 | locus YDR318W, strain mcm21, hits give low values 1.01 | locus YDR334W, strain swr1, hits give low values 0.935 | locus YDR335W, strain msn5, hits give low values 0.947 | locus YDR388W, hits give low values 1.01 | locus YDR392W, strain spt3, hits give low values 1.05 | locus YDR502C, strain sam2, hits give low values 0.997 | locus YEL003W, strain gim4, hits give low values 0.981 | locus YEL037C, strain rad23, hits give low values 0.976 | locus YEL061C, strain CIN8 (second series), hits give low values 0.98 | locus YEL061C, strain CIN8, hits give low values 1 | locus YER015W, strain faa2, hits give low values 1.01 | locus YER016W, strain bim1, hits give low values 1.01 | locus YER110C, hits give low values 1.01 | locus YER111C, strain swi4, hits give low values 0.97 | locus YER155C, strain BEM2 (second series), hits give low values 0.929 | locus YER155C, strain BEM2, hits give low values 1.01 | locus YER167W, strain BCK2, hits give low values 1.01 | locus YFR010W, strain ubp6, hits give low values 0.96 | locus YGL078C, strain dbp3, hits give low values 1 | locus YGL086W, strain mad1, hits give low values 0.998 | locus YGL167C, strain pmr1, hits give low values 0.961 | locus YGL173C, strain kem1, hits give low values 0.968 | locus YGL227W, strain vid30, hits give low values 0.975 | locus YGL240W, strain doc1, hits give low values 0.981 | locus YGL248W, strain PDE1, hits give low values 1 | locus YGL253W, strain hxk2, hits give low values 0.997 | locus YGR135W, strain pre9, hits give low values 1.02 | locus YGR229C, strain SMI1, hits give low values 1.01 | locus YGR252W, strain gcn5, hits give low values 1.03 | locus YHR013C, strain ard1, hits give low values 0.988 | locus YHR027C, strain rpn1, hits give low values 0.991 | locus YHR030C, strain SLT2, hits give low values 1 and 1.07 | locus YHR079C, strain IRE1 (second series), hits give low values 1.02 | locus YHR079C, strain IRE1, hits give low values 1.06 | locus YHR094C, strain hxt1, hits give low values 1 | locus YHR129C, strain ARP1, hits give low values 1.01 | locus YHR142W, strain chs7, hits give low values 0.946 | locus YHR200W, strain rpn10, hits give low values 1 | locus YIL066C, strain RNR3, hits give low values 0.993 | locus YIL073C, strain SPO22, hits give low values 1.05 | locus YIL125W, strain kgd1, hits give low values 1 | locus YIR030C, strain dcg1, hits give low values 1.01 | locus YJL092W, strain hpr5, hits give low values 0.96 | locus YJL095W, strain BCK1 (second series), hits give low values 0.973 | locus YJL095W, strain BCK1, hits give low values 1 and 1.05 | locus YJL115W, strain asf1, hits give low values 0.985 | locus YJL129C, strain trk1, hits give low values 0.992 | locus YJL134W, strain LCB3, hits give low values 1 | locus YJL154C, strain vps35, hits give low values 0.965 | locus YJL164C, strain tpk1, hits give low values 1 | locus YJL166W, strain qcr8, hits give low values 0.924 | locus YJL168C, strain set2, hits give low values 1.01 | locus YJL187C, strain SWE1 (second series), hits give low values 1.01 | locus YJL187C, strain SWE1, hits give low values 0.989 | locus YJR043C, strain POL32, hits give low values 0.985
